# Screening data from PubChem.
# An excerpt weighted towards active compounds, which were near 5.7% of everything screened.
# DAX1 inh-1 = inhibitors of human orphan nuclear receptor DAX1 (NR0B1); inhibition, % at 6.75 µM; HEK293 Gal4-DAX1 luciferase reporter, luminescence; 0.99% of 340,000 active; P51843; AID 504766;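 active = inhibition above the mean over all tested compounds plus 3 SD, cut at about 4.2% in these data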;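 also: 0% = DAX1-transfected cells with DMSO and 100% = empty-vector control cells with DMSO; inhibition shows as a rise in luminescence from relieved DAX1 repression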
# Target sequence (P51843 207-470 limits assumed): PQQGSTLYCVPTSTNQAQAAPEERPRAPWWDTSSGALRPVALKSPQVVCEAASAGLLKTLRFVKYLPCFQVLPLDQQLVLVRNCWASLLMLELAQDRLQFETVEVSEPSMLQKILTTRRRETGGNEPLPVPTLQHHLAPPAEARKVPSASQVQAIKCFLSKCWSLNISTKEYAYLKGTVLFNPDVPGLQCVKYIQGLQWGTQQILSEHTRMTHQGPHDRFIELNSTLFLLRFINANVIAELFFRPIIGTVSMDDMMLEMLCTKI
# AHR activator = activates the human aryl hydrocarbon receptor. P35869. AHR-responsive luciferase reporter cells, luminescence. activation, % at 5 µM. 2.5% of 320,000 active; in the data active = activation above about 47%;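 also: 0% = vehicle wells and 100% = reference agonist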
# ssDAF-12 act = S. stercoralis DAF-12 activation, primary screen; HEK293 ssDAF-12/GRIP1 lit1-tk-luc reporter, luminescence; % of 3 µM dafachronic acid response; 1% of 370,000 active; activation, % at 6.8 µM; AID 652126;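 active = activation above the mean over all tested compounds plus 3 SD, cut at about 0.9% in these data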;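 also: 0% = DMSO-only wells and 100% = 3 µM delta7-dafachronic acid wells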
# hcDAF12 agonist = activates DAF-12 receptor from parasite H. contortus | HEK293 hcDAF-12 lit1-tk-luc reporter, luminescence; 0% DMSO, 100% Δ7-dafachronic acid | activation, % at 6.8 µM | 1.4% of 370,000 active;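 active = activation above the mean of all tested compounds plus 3 SD, cut at about 5.5% in these data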;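 also: 100% = response to 3 µM Δ7-dafachronic acid high control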
# hgDAF-12 ag = activates the H. glycines DAF-12 receptor ligand-binding domain. HEK293 GAL4-hgDAF12 UAS-luciferase reporter, agonist luminescence; normalized to butyrate control. activation, % at 6.8 µM. 1.8% of 370,000 active;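 active = activation above a cutoff set at the mean of all screened compounds plus 3 SD, cut at about 10% in these data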;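 also: 0% = DMSO wells and 100% = sodium butyrate wells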
# DAX1 inh-2 = inhibitors of DAX1 repression of SF-1 activated StAR promoter; HEK293T StAR-luciferase reporter, SF-1/DAX-1 repression relief; inhibition, % at 6.8 µM; 1.1% of 370,000 active;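 active = inhibition above the mean over all tested compounds plus 3 SD, cut at about 3.6% in these data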;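 also: 0% = DAX-1 cells with DMSO and 100% = cells lacking DAX-1 with DMSO; higher inhibition means more luminescence from relief of DAX-1 repression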
# hgDAF12 conf = hgDAF-12 agonism, confirmation assay; shares compounds with hgDAF-12 ag; HEK293 GAL4-hgDAF12 luciferase reporter, agonist mode; percent of butyrate response; activation, % at 6.8 µM; 80% of 3,300 active;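 active = mean activation over triplicate wells above the hit cutoff derived from the earlier primary screen, cut at about 11% in these data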;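 also: 0% = DMSO low control and 100% = 2 mM sodium butyrate high control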
# LXRb DAF12 ctr = counter-screen for DAF-12 agonists: agonists of human LXR-beta | shares compounds with hgDAF-12 ag | 3,300 tested, under 10 active | HEK293 Gal4-LXR luciferase reporter, 24 h | AID 743051 | activation, % at 6.8 µM;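 active = mean activation of the triplicate above a set limit carried over from the primary screen, none filed active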
# * hit, by the source's call; nt = no result given.
SMILES,DAX1 inh-1,AHR activator,ssDAF-12 act,hcDAF12 agonist,hgDAF-12 ag,DAX1 inh-2,hgDAF12 conf,LXRb DAF12 ctr
COc1ccc(C(=O)NCCn2ccc3ccccc32)cc1,2.0,-5.0,-0.7,-0.5,-0.6,-0.2,nt,nt
COc1cccc(C(=O)Nc2nc(C)cs2)c1,1.1,4.7,0.0,1.8,14.6*,2.1,13.8*,0.7
COc1ccc(C(=O)Nc2nc3ccccc3s2)cc1OC,2.4,11.9,-0.5,2.9,19.4*,2.6,14.4*,0.6
CCc1cc(-c2n[nH]c(=S)n2CC)cs1,0.2,5.9,-1.6,-1.0,-1.3,0.2,nt,nt
Cc1cccnc1NC(=O)c1ccc(S(=O)(=O)N2CCCC2)cc1,0.1,nt,-0.8,1.1,-0.4,-1.3,nt,nt
O=C(NC1CC1)c1ccc(-c2cnc3cccnn23)cc1,nt,nt,-1.0,0.8,14.2*,4.4*,8.8,0.2
COc1ccc(/C=C2\SC(=O)N(CCc3nnc(N)s3)C2=O)cc1,1.6,11.5,0.7,3.7,16.0*,4.1*,10.3,0.8
O=C(COC(=O)COc1ccccc1[N+](=O)[O-])NC1CCCC1,1.5,1.8,-1.2,2.4,0.3,0.0,nt,nt
CN(C)c1ccc(/C=N/OC(=O)Nc2ccccc2)cc1,1.3,36.7,-0.1,5.8*,13.7*,2.2,18.4*,0.7
CCOC(=O)c1cnc2ccc(C)cc2c1Sc1ccccc1,-0.4,12.8,-1.0,-0.7,5.3,1.0,nt,nt
CCOC(=O)C1CCN(C(=O)CCCn2c(=O)c3cccn3c3cccnc32)CC1,0.1,-0.4,-1.9,-0.9,-0.2,-1.9,nt,nt
Cc1ccc(C(=O)N/N=C/c2ccc(N3CCOCC3)cc2)c(C)c1,-1.1,25.0,-0.9,1.2,14.4*,0.2,-1.0,0.0
CN(C)c1ccc(C2=NOC(CN3C(=O)c4ccccc4S3(=O)=O)C2)cc1 (configuration not stated),3.1,33.0,0.1,5.4,13.5*,2.6,17.5*,0.8
COc1ccc(CN2CCN(C(=O)c3ccc(S(=O)(=O)NCc4ccco4)cc3)CC2)cc1,-2.8,nt,-2.1,-4.0,-4.9,-7.8,nt,nt
CCCNC(=O)c1cc(-c2ccc(OC)cc2)on1,0.7,1.2,-0.7,4.8,9.6,2.4,nt,nt
CC1Oc2ccccc2C=C1/C=N/NC(=O)c1ccccc1 (configuration not stated),1.4,2.8,-1.2,1.9,14.0*,1.7,8.9,0.4
O=[N+]([O-])c1[nH]cnc1/C=C/c1ccccc1,-0.9,3.6,-1.2,0.0,3.2,0.1,nt,nt
CCOc1ccc(-c2cnc3cccnn23)cc1,nt,nt,0.0,4.5,15.0*,3.5,11.2*,0.5
Cc1ccccc1C(=O)NC1CCCCCCC1,2.4,10.9,1.0*,3.6,14.6*,1.6,12.2*,0.7
CN(C)C=NC(=O)c1cc(C(=O)c2ccc(C(C)(C)C)cc2)c[nH]1,0.7,25.2,-0.8,5.3,14.0*,4.4*,15.6*,0.8
Cc1ccc(/C=C/C(=O)c2ccc(N3CCOCC3)cc2)s1,-0.5,-2.6,-0.7,1.8,14.4*,0.1,9.3,0.8
CSc1ccc(/C=N/NC(=O)c2ccccc2Cl)cc1,1.4,7.0,-0.8,3.6,18.3*,-1.4,13.0*,0.4
Cc1nc(C)c(-c2csc(Nc3cccc(O)c3)n2)s1,0.1,2.1,-0.1,3.0,22.6*,1.0,13.5*,0.7
CC(=O)c1ccc(N=Nc2ccc(N(C)C)cc2)cc1,3.1,0.0,1.0*,4.6,13.4*,2.8,11.8*,0.8
CN1CCN(c2ccccc2NC(=O)c2ccccc2F)CC1,0.5,4.1,-1.7,-1.1,-4.2,0.8,nt,nt
SMILES,DAX1 inh-1,AHR activator,ssDAF-12 act,hcDAF12 agonist,hgDAF-12 ag,DAX1 inh-2,hgDAF12 conf,LXRb DAF12 ctr
Cc1c(C(=O)OCc2ccccc2)[nH]c2c1C(=O)CC(c1ccco1)C2 (configuration not stated),-2.5,7.5,nt,nt,nt,nt,nt,nt
O=C(COC(=O)c1cnccn1)Nc1ccc2c(c1)OCO2,1.9,1.2,-1.0,0.2,1.5,-0.2,nt,nt
Cc1[nH]c2ccccc2c1Cc1n[nH]c(=S)n1C,1.3,7.2,-0.7,0.6,1.1,-0.5,nt,nt
COc1cccc(/C=C/c2ccccn2)c1O,2.9,40.0,0.1,4.7,16.0*,3.5,13.6*,0.6
C/C(=N\NC(=O)CNC(=O)c1cccs1)c1ccc(Cl)c(Cl)c1,0.4,18.3,-1.3,-1.4,0.6,-1.0,nt,nt
COc1ccc(C=C(C(=O)c2ccccc2)C(=O)c2ccccc2)cc1,nt,nt,-0.7,0.9,13.5*,1.9,11.4*,0.5
Fc1ccccc1NC(=S)N/N=C/c1ccccc1Br,1.2,123.8*,0.5,3.8,16.2*,4.3*,11.8*,0.8
Cn1c(=O)c(C(=O)Nc2ccccc2S(N)(=O)=O)c(O)c2ccccc21,3.7,22.2,-0.5,2.7,6.6,0.8,nt,nt
COc1ccc(CCNC(=O)COC(=O)Cn2cnc3ccccc3c2=O)cc1,-0.3,-0.3,-0.4,-0.1,2.9,-1.8,nt,nt
O=S(=O)(Nc1ccc(N=Nc2ccccc2)cc1)c1ccccc1,-1.5,-0.2,-1.2,2.8,-2.6,0.1,nt,nt
C/C(CC(=O)NCc1ccc(Cl)cc1)=N\NC(=O)c1ccccc1F,2.1,3.2,1.5*,0.9,14.1*,2.1,0.0,0.0
CC1(C)OC(=O)C(=CNCCc2ccc(O)cc2)C(=O)O1,0.1,0.3,-0.2,-1.2,1.3,0.4,nt,nt
CN(C)c1ccc(C=Cc2ccnc3ccccc23)cc1N,nt,nt,-0.5,2.3,17.5*,0.6,10.1,0.4
CC(C)(C)c1ccc(OCC(=O)Nc2ccncc2)c(Br)c1,-1.8,12.6,-1.9,-0.3,1.4,-1.2,nt,nt
COc1ccc(/C=N/NC(=O)c2ccc[nH]2)cc1,3.8,13.0,0.4,4.6,13.4*,3.0,14.9*,0.5
O=C(O)c1cc(-c2ccc(N3CCOCC3)cc2)nn1-c1ccc(F)cc1F,0.4,1.1,-1.6,-0.6,16.9*,-0.4,0.5,-0.1
C/C(=N\NC(=O)c1cccs1)c1ccc2c(c1)OCO2,nt,29.0,0.0,5.3,19.6*,3.0,7.9,0.2
COc1ccc(Sc2cccc3c2S(=O)(=O)N([C@H](C)c2ccccc2)C[C@@H](COCc2ccccc2)O3)cc1OC,nt,nt,-1.2,0.4,-2.0,1.0,nt,nt
